# Assay outcomes: PubChem BioAssay, several laboratories
# 697 NFkB inh: inhibitors of the PMA/ionomycin-induced NF-kB reporter in 697 B cells; 697 B-cell NF-kB luciferase reporter, 16 h; inhibition, % at 4 µM; AID 435022; hit rate 0.33% among 330,000; in the data active means inhibition above about 35%
# Gli-Sufu block: Gli-Sufu pathway antagonism. Sufu-KO-LIGHT fibroblasts, Gli luciferase reporter luminescence. inhibition, % at 5 µM. hit rate 0.74% among 340,000;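 active means inhibition above about 55%, limit read from the data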;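 further: 0% = DMSO-treated cells and 100% = wells with medium but no cells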
# Mdm2-MdmX inh: inhibitors of human Mdm2/MdmX interaction; hit rate 3% among 330,000; SaOS-2 split-luciferase Mdm2/MdmX complementation, luminescence; inhibition, % at 8 µM; O15151+Q00987;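 active means inhibition of at least 50% at 8 µM in the primary screen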
# Target sequence (O15151 whole entry, looked up): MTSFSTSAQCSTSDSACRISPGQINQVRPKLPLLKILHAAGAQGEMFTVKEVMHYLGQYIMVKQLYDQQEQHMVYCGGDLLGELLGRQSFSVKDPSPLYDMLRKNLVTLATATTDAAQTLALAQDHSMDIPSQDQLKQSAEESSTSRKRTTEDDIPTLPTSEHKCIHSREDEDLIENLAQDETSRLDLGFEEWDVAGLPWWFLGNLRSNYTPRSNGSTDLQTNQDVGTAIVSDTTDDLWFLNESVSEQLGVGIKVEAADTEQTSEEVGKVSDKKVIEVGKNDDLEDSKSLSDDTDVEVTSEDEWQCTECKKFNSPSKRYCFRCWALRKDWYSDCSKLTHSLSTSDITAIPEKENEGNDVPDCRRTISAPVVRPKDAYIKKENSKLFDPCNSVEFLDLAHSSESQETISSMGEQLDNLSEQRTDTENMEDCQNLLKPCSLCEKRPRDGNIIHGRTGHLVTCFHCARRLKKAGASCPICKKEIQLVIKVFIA
# Target sequence (Q00987 whole entry, looked up): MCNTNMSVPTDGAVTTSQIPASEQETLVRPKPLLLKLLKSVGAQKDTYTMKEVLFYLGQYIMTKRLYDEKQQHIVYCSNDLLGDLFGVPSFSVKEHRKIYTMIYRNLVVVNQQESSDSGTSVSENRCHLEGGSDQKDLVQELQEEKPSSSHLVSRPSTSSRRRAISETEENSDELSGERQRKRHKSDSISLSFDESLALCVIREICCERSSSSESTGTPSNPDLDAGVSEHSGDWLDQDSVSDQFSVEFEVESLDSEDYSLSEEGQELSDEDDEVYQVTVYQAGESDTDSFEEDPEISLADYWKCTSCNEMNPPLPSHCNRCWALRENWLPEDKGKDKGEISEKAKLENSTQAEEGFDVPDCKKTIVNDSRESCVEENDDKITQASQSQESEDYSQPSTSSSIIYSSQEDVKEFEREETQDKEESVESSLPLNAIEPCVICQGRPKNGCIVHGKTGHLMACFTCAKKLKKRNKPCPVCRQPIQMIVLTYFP
# Jurkat NFkB inh: inhibitors of the PMA/ionomycin-induced NF-kB reporter in Jurkat cells; PMA/ionomycin-induced NF-kB luciferase reporter, luminescence; inhibition, % at 4 µM; hit rate 0.53% among 330,000; in the data active means inhibition above about 50%
# Shn3 3UTR inh: Schnurri-3 reporter inhibition in Clone20 osteoblasts | Clone20 osteoblast Shn3 3'UTR firefly luciferase, 24 h | hit rate 0.52% among 360,000 | inhibition, % at 12.5 µM;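 active means mean inhibition of at least 75% with every replicate also reaching 75%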;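 further: 0% = median of neutral control wells and 100% = pilot-screen positive control compound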
# Jurkat NFkB conf: lowers PMA/ionomycin-induced NF-kB signal in Jurkat cells; shares compounds with Jurkat NFkB inh; hit rate 27% among 2,700; inhibition, % at 4 µM; Jurkat NF-kB luciferase, 16 h;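 active means inhibition reaching about 45% at 4 µM in either replicate, limit read from the data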;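 further: plate controls were PMA/ionomycin stimulated DMSO wells for no effect and unstimulated DMSO wells for full effect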
# 697 NFkB conf: lowers PMA/ionomycin-induced NF-kB signal in 697 B cells. AID 449746. hit rate 35% among 2,000. 697 B-cell NF-kB luciferase, 16 h. shares compounds with 697 NFkB inh. inhibition, % at 4 µM; in the data active means inhibition mostly above about 28%, no sharp cut-off; inactive means mostly below about 22%
# Mdm2 MdmX conf: confirmation of human Mdm2/MdmX interaction inhibitors. AID 489028. hit rate 55% among 10,000. Mdm2-MdmX binding, luminescent assay. inhibition, % at 8 µM. shares compounds with Mdm2-MdmX inh; in the data active means inhibition above about 40%
# Full FLuc ctr: full-length luciferase inhibition in Mdm2/MdmX counter-screen; shares compounds with Mdm2-MdmX inh; SaOS-2 full-length luciferase counterscreen, luminescence; inhibition, % at 8 µM; hit rate 77% among 6,200;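 active means mean inhibition at 8 µM reaching about 37%, which flags the compound as non-specific, limit read from the data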;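 further: p53-null SaOS-2 cells with luciferase driven by a doxycycline-inducible promoter; compound on cells about two nights before reading with doxycycline added after day one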
# An asterisk follows results filed as active; i = inactive; / = not tested or not shown. Only some compounds are listed: those with a hit (about 3.8% of all), similar ones and a draw of the others.
SMILES,697 NFkB inh,Gli-Sufu block,Mdm2-MdmX inh,Jurkat NFkB inh,Shn3 3UTR inh,Jurkat NFkB conf,Mdm2 MdmX conf,Full FLuc ctr,others
C=C1C(=O)O[C@@H]2C[C@@H](C)[C@@H]3C4OC4C(=O)[C@@]3(C)[C@@H](O)[C@H]12 (stereo not given in full),i,18.5,100.6*,57.9*,79.1,23.4,99.8*,4.9,697 NFkB conf=-447.6
O=C(c1cccnc1)c1cc2ccccc2[nH]1,-4.2,-10.4,5.1,5.0,-37.9,/,/,/,
O=[N+]([O-])c1cc(F)c(N2CCCC2)cc1N1CCNCC1,-6.4,/,18.4,12.7,/,/,/,/,
COC(=O)C1CN(C#N)N(c2ccc(Cl)cc2)C12c1ccccc1-c1ccccc12 (stereo not given),-62.4,47.4,95.1*,87.4*,96.8*,59.5*,24.1,/,
CC(=O)OC1CC2OC3C=C(C)CCC3(C)C1(C)C21CO1 (stereo not given),/,/,/,/,98.1*,/,/,/,
Cn1cc(C(=O)OCC(=O)NC2(C#N)CCCCC2)c2ccccc21,-19.1,-1.9,8.2,-12.9,1.6,/,/,/,
NC(N)=N/N=C/c1ccc(N2CCOCC2)cc1,8.2,11.6,38.5,48.6,8.4,/,/,/,
NC(N)=N/N=C/c1ccc(N(c2ccccc2)c2ccccc2)cc1,-8.4,-2.4,96.7*,60.8*,94.9*,6.9,99.5*,29.9,
CCOP(=S)(OCC)N1CC1,/,-1.8,/,/,18.6,/,/,/,
COc1ccc(-n2c(O)c(C(C)=NCc3ccc4c(c3)OCO4)c(=O)[nH]c2=O)cc1,4.7,-3.7,24.1,5.8,6.7,/,/,/,
O=C(COC(=O)c1cccc(O)c1)Nc1ccc(Cl)cc1C(=O)c1ccccc1,-21.4,0.8,9.3,-9.2,1.8,/,/,/,
C=C[C@@]12CN(C)[C@H]3[C@H]1[C@@]1(C(=O)Nc4ccccc41)C1CC2[C@@H]3CO1,20.6,-1.1,4.8,-6.0,2.7,/,/,/,
CC(=O)O[C@@]12CO[C@@H]1C[C@H](O)[C@@]1(C)C(=O)[C@H](O)C3=C(C)[C@@H](OC(=O)[C@H](O)[C@@H](NC(=O)c4ccccc4)c4ccccc4)C[C@@](O)([C@@H](OC(=O)c4ccccc4)C12)C3(C)C (stereo not given in full),-29.7,-1.4,53.6*,68.4*,-8.6,63.7*,62.9*,50.1*,
COC(=O)C1=C(c2cc3ccccc3o2)C[C@@H]2CC[C@H]1N2C(=O)N1CCOCC1,-19.0,-3.4,45.3,28.6,25.4,/,/,/,
COc1ccccc1-n1c(-c2cccs2)nc2ccccc2c1=O,-13.9,2.1,18.4,0.5,-6.0,/,/,/,
CC(=O)OC(C)(C)/C=C/C(=O)[C@](C)(O)C1[C@H](O)C[C@@]2(C)C3CC=C4C(C[C@H](O)C(=O)C4(C)C)[C@]3(C)C(=O)C[C@]12C (stereo not given in full),55.7*,84.7*,99.7*,92.4*,62.4,61.8*,100.0*,1.0,697 NFkB conf=71.0*
C[n+]1c2ccccc2nc2ccc(NCCO)cc21,-31.9,-8.2,5.1,25.7,4.0,/,/,/,
CC(=O)O[C@H]1C[C@@H]2OC3C=C(C)CCC3(C)[C@@]1(C)[C@@]21CO1 (stereo not given in full),/,66.0*,/,/,97.6*,/,/,/,
CC(=O)O[C@H]1[C@H]2O[C@]23[C@@H]2CC[C@]4(O)C[C@@H](O)CC[C@]4(C)C2CC[C@]3(C)[C@H]1c1ccc(=O)oc1 (stereo not given in full),71.0*,-2.1,84.8*,95.9*,12.5,90.6*,64.3*,47.5*,697 NFkB conf=84.9*
COc1ccc(-n2c(-c3ccccc3Br)nc3ccccc3c2=O)cc1,7.4,21.4,1.9,-1.0,23.4,/,/,/,
CC(C)OP(=O)(OC(C)C)C(NCc1ccccc1)c1ccccc1 (stereo not given),-1.6,-9.0,-22.4,1.0,7.5,/,/,/,
Nc1c2c(nc3sc4c(c13)CCCC4)CCCCC2,-224.1,6.1,-189.3,-174.4,-24.7,-93.9,/,/,
CNc1ccc2nc3ccccc3[n+](C)c2c1,3.9,15.9,82.9*,81.1*,36.4,6.0,49.8*,9.4,
C=C(C=O)C[C@@H]1C[C@H](O)C2OC3C[C@]4(C)OC5/C=C\CC6OC7C(CC=CCC6OC5CCCC4OC3CC2O1)OC1CC2OC3CC(=O)OC3C[C@@H](C)C[C@@]2(C)OC1C[C@@H]7C (stereo not given in full),-143.2,60.8*,99.8*,101.0*,/,98.7*,95.3*,0.4,
CC(O)(CS(=O)(=O)c1cccc(C(F)(F)F)c1)C(=O)Nc1ccc(C(F)(F)F)cc1 (stereo not given),-17.4,-3.0,-11.7,-4.8,-8.4,/,/,/,
SMILES,697 NFkB inh,Gli-Sufu block,Mdm2-MdmX inh,Jurkat NFkB inh,Shn3 3UTR inh,Jurkat NFkB conf,Mdm2 MdmX conf,Full FLuc ctr,others
COc1ccc(-c2n(-c3ccccn3)c3ccccc3[n+]2-c2ccccn2)cc1,/,-1.0,/,/,13.9,/,/,/,
COc1ccc(/C=N\N=C(N)N)cc1,3.7,12.9,-21.2,50.9*,14.2,16.4,/,/,
Cc1ccc2c(C)cccc2c1,/,9.5,/,/,8.7,/,/,/,
NC(=O)c1cn(C2OC(CO)C(O)C2O)c2ncnc(N)c12 (stereo not given),103.7*,86.7*,100.3*,99.8*,63.8,97.0*,99.3*,0.7,697 NFkB conf=105.6*
COc1cccc(C2CC3C(=O)C=CC2N3Cc2ccccc2)c1 (stereo not given),14.0,16.7,43.3,-16.1,24.8,/,/,/,
C/C(=N\N1CCCCCC1)c1c(O)n(-c2ccccc2C)c(=O)[nH]c1=O,0.9,9.1,5.3,6.6,16.9,/,/,/,
CC(=O)O[C@H]1C(=O)[C@@]2(C)C([C@H](OC(=O)c3ccccc3)[C@]3(O)C[C@H](OC(=O)[C@H](O)[C@@H](NC(=O)Cc4ccccc4)c4ccccc4)C(C)=C1C3(C)C)[C@]1(OC(C)=O)CO[C@@H]1C[C@@H]2O (stereo not given in full),-1.9,-7.0,65.7*,61.7*,28.2,62.5*,65.7*,41.6*,
CC1(C)C(C(=O)N2CCN(c3ccc(Cl)cc3)CC2)C1(C)C,-28.6,0.5,-29.3,-9.6,3.2,/,/,/,
CC12CCC(O)CC1CCC1C2CCC2(C)C(C3=CC(=O)OC3)C(O)CC12O (stereo not given),/,-5.0,/,/,38.2,/,/,/,
CC(=O)O[C@H]1C(=O)[C@@]2(C)C([C@H](OC(=O)c3ccccc3)[C@]3(O)C[C@H](O)C(C)=C1C3(C)C)[C@]1(OC(C)=O)CO[C@@H]1C[C@H]2O (stereo not given in full),11.2,1.3,30.1,22.7,-9.7,/,/,/,
